{
  "source": "PubChem BioAssay (NCATS)",
  "data": [
    {"experiment": "qHTS profiling for inhibitors of Plasmodium falciparum (3D7) proliferation (AID 743322);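 further: infected erythrocytes exposed to compound for 72 h before lysis; 100% = DMSO vehicle wells and 0% = 0.29 µM artemisinin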", "conditions": "P. falciparum 3D7 proliferation; at 28.7 µM (top of the series) unless noted", "excerpt": "Plasmodium falciparum is a virulent malarial parasite that kills 1-2 million people worldwide each year. Transmitted by mosquitoes, the sporozoite form of the parasite enters the blood stream to infect hepatocytes, where they become merozoites that infect red blood cells (erythrocytes). Within erythrocytes, merozoites begin a […] cycle of growth and division, after which the parasite is released to infect new red blood cells. Gametocytes, which form within erythrocytes as well, circulate in the bloodstream and are ingested by the mosquito, thereby completing the life cycle. To profile malarial isolates for differential chemical responses and to identify inhibitors of malarial growth, an assay that measures P. falciparum growth and replication within erythrocytes was employed. This assay uses a DNA binding fluorescent dye (SYBR Green) to detect parasite DNA following cell lysis. Because mature erythrocytes lack DNA, only Plasmodium-derived DNA is detected.\nThe SYBR Green viability assay was adapted from a method described previously (Plouffe et al., 2008). For screening 3 ul culture medium was dispensed into 1536 well black clear bottom plates (Aurora Biotechnologies) using a Multidrop Combi (Thermo Fisher Scientific Inc.), 23 nL compounds in DMSO were added by a pin tool (Kalypsys), and 5 ul of erythrocytes infected with P. falciparum (0.3% parasitemia, 2.5% hematocrit final concentration) were added. The plates were incubated at 37 C in a humidified incubator in 5% CO2 for 72 h, and 2 ul lysis buffer (20 mM Tris HCl, 10 mM EDTA, 0.16% saponin, 1.6% triton X, 10X SYBR Green I supplied as 10,000X […] by Invitrogen) was added to each well. The plates were mixed for 25 sec with gentle shaking and incubated overnight at room temperature in the dark. The following morning, fluorescence intensity at 485(14) nm excitation and 535(25) nm emission wavelengths was measured on an EnVision (Perkin Elmer) plate reader. Plate reads were normalized relative to the control inhibitor (0.29 uM artemisinin) and vehicle (DMSO) wells present on each plate and then corrected by an algorithm using vehicle-only control plates at the beginning and end of the compound plate stack.", "values": [
      {"compound": "CC(C)C[C@@H](C(=O)N[C@H](C(=O)OC1CCCC1)c1ccccc1)[C@H](O)C(=O)NO", "remaining parasite growth % (stronger effect = lower value)": "3.5%"},
      {"compound": "Cc1ccc(C(=O)N(CCCN)[C@@H](c2nc3cc(Cl)ccc3c(=O)n2Cc2ccccc2)C(C)C)cc1", "remaining parasite growth % (stronger effect = lower value)": "-0.752%"},
      {"compound": "CCN(CC)CCCCNc1nc2cc(Cl)c(Cl)cc2nc1-c1ccc(-c2cccs2)s1", "remaining parasite growth % (stronger effect = lower value)": "0.96%"},
      {"compound": "COc1cc([C@@H]2c3cc4c(cc3[C@@H](O[C@@H]3O[C@@H]5CO[C@@H](C)O[C@@H]5[C@H](O)[C@@H]3O)[C@H]3COC(=O)[C@H]23)OCO4)cc(OC)c1O", "remaining parasite growth % (stronger effect = lower value)": "51.5% [at 9.63 µM]"},
      {"compound": "Cn1cc(-c2ccc3nnc(Sc4ccc5ncccc5c4)n3n2)cn1", "remaining parasite growth % (stronger effect = lower value)": "74.3%"},
      {"compound": "CCCCOCCOc1nc(-c2ccc(C(=O)O)c(F)c2)sc1C", "remaining parasite growth % (stronger effect = lower value)": "105%"},
      {"compound": "CCC(=O)N1CCN(c2ccc(-n3c(=O)ccc4cnc5ccc(-c6cnc7ccccc7c6)cc5c43)cc2C(F)(F)F)CC1", "remaining parasite growth % (stronger effect = lower value)": "4.73%"},
      {"compound": "O=C(Nc1cccc(Cl)c1)Nc1ncc(CCNc2ncnc3ccsc23)s1", "remaining parasite growth % (stronger effect = lower value)": "0.421%"},
      {"compound": "CCOC(=O)[C@@H](N)CCC(=O)N[C@@H](CSCc1ccccc1)C(=O)N[C@@H](C(=O)OCC)c1ccccc1", "remaining parasite growth % (stronger effect = lower value)": "51.1%"},
      {"compound": "NC(=O)c1ccc(N(C(N)=O)c2c(F)cccc2F)nc1-c1ccc(F)cc1F", "remaining parasite growth % (stronger effect = lower value)": "84.7%"},
      {"compound": "CNC(=O)c1cc(Oc2ccc(NC(=O)Nc3ccc(Cl)c(C(F)(F)F)c3)c(F)c2)ccn1", "remaining parasite growth % (stronger effect = lower value)": "1.04%"},
      {"compound": "CCCCn1c(=O)n(Cc2ccccc2F)c(=O)c2[nH]c(Cc3ccc(NC(C)=O)cc3)nc21", "remaining parasite growth % (stronger effect = lower value)": "71.1%"},
      {"compound": "Cc1ccc(NC(=O)c2ccc(CN3CCN(C)CC3)cc2)cc1Nc1nc(-c2cccnc2)cs1", "remaining parasite growth % (stronger effect = lower value)": "0.463%"},
      {"compound": "COc1cccc(OC)c1-c1cc(C(=O)NC2(C(=O)O)C3CC4CC(C3)CC2C4)nn1-c1ccnc2cc(Cl)ccc12", "note": "(stereo not given)", "remaining parasite growth % (stronger effect = lower value)": "23.7%"},
      {"compound": "Cc1cc2c(cc1C1(c3ccc(C(=O)O)cn3)CC1)C(C)(C)CCC2(C)C", "remaining parasite growth % (stronger effect = lower value)": "101%"},
      {"compound": "C[C@@H](O[C@H]1OCCN(Cc2n[nH]c(=O)[nH]2)[C@@H]1c1ccc(F)cc1)c1cc(C(F)(F)F)cc(C(F)(F)F)c1", "remaining parasite growth % (stronger effect = lower value)": "16.5%"},
      {"compound": "COC(=O)Nc1ccc(-c2nc(N3CCOCC3)c3cnn(C4CCN(C(=O)OC)CC4)c3n2)cc1", "remaining parasite growth % (stronger effect = lower value)": "3.29%"},
      {"compound": "CCC=CC[C@H]1C(=O)CC[C@@H]1CC(=O)OC", "remaining parasite growth % (stronger effect = lower value)": "94.5%"},
      {"compound": "O=C1NC(=O)C(c2cnc3ccccn23)=C1c1cn2c3c(cccc13)CN(C(=O)N1CCOCC1)CC2", "remaining parasite growth % (stronger effect = lower value)": "49.3%"},
      {"compound": "CN(C)CCCNC(=O)c1ccc(-c2cc(O)c3ncccc3c2)cc1", "remaining parasite growth % (stronger effect = lower value)": "3.59%"},
      {"compound": "Cc1nn(Cc2ccccc2Cl)c(C)c1CN(C)CC(O)COc1ccc(Cl)cc1", "note": "(stereo not given)", "remaining parasite growth % (stronger effect = lower value)": "29.8%"},
      {"compound": "CN(C)CC[C@H](CSc1ccccc1)Nc1ccc(S(=O)(=O)NC(=O)c2ccc(N3CCN(Cc4ccccc4-c4ccc(Cl)cc4)CC3)cc2)cc1[N+](=O)[O-]", "remaining parasite growth % (stronger effect = lower value)": "11.6%"},
      {"compound": "CN(C)CCN(C)C(=O)c1ccc(NC(=O)Nc2ccc(-c3nc(N4CCOCC4)c4ccn(CC(F)(F)F)c4n3)cc2)cc1", "remaining parasite growth % (stronger effect = lower value)": "-0.909%"},
      {"compound": "C=C[C@@H]1CN2CCC1C[C@@H]2C(O)c1ccnc2ccc(OC)cc12", "note": "(stereo not given in full)", "remaining parasite growth % (stronger effect = lower value)": "2.76%"},
      {"compound": "O=C(O)c1ccc(O)c2ncc(N3CCOCC3)cc12", "remaining parasite growth % (stronger effect = lower value)": "22.3%"},
      {"compound": "OCCn1cc(-c2ccc3c(c2)CCC3=NO)c(-c2ccncc2)n1", "remaining parasite growth % (stronger effect = lower value)": "89.8%"},
      {"compound": "O=C(O)Cc1cccc(OCCCN(Cc2cccc(C(F)(F)F)c2Cl)CC(c2ccccc2)c2ccccc2)c1", "remaining parasite growth % (stronger effect = lower value)": "36.2%"},
      {"compound": "O=C1C(CCC(O)c2ccc(F)cc2)C(c2ccc(O)cc2)N1c1ccc(F)cc1", "note": "(stereo not given)", "remaining parasite growth % (stronger effect = lower value)": "18.4%"},
      {"compound": "COc1c(C)cnc(Cn2cnc3c(Cl)nc(N)nc32)c1C", "remaining parasite growth % (stronger effect = lower value)": "40.5%"},
      {"compound": "CO[C@@H]1C(N(C)C(=O)c2ccccc2)C[C@H]2O[C@]1(C)n1c3ccccc3c3c4c(c5c6ccccc6n2c5c31)C(=O)NC4=O", "note": "(stereo not given in full)", "remaining parasite growth % (stronger effect = lower value)": "110%"},
      {"compound": "Nc1ccc(-c2ccc3ncc4ccc(=O)n(-c5cccc(C(F)(F)F)c5)c4c3c2)cn1", "remaining parasite growth % (stronger effect = lower value)": "-1.33%"},
      {"compound": "COc1ccc2nc3cc(Cl)ccc3c(Nc3cc(CN4CCCC4)c(O)c(CN4CCCC4)c3)c2n1", "remaining parasite growth % (stronger effect = lower value)": "-1.29%"},
      {"compound": "Clc1ccc(COC(Cn2ccnc2)c2ccc(Cl)cc2Cl)c(Cl)c1", "note": "(stereo not given)", "remaining parasite growth % (stronger effect = lower value)": "-0.257%"},
      {"compound": "CCCCc1ccc(NS(=O)(=O)c2ccc(C)c(C(=O)N3CCN(c4cccc(C)c4C)CC3)c2)cc1", "remaining parasite growth % (stronger effect = lower value)": "37.4%"},
      {"compound": "O=C1CN2Cc3c(ccc(Cl)c3Cl)N=C2N1", "remaining parasite growth % (stronger effect = lower value)": "87%"},
      {"compound": "COc1ccc(CCN(C)CCCOc2ccc(S(=O)(=O)c3[nH]c4ccccc4c3C(C)C)cc2)cc1OC", "remaining parasite growth % (stronger effect = lower value)": "-1%"},
      {"compound": "Cc1c(C(=O)Nc2ccc(N3C[C@@H](C)O[C@@H](C)C3)nc2)cccc1-c1ccc(OC(F)(F)F)cc1", "remaining parasite growth % (stronger effect = lower value)": "72.2%"},
      {"compound": "CC(C)CNc1ccnc(NCc2csc(-c3ccccc3)n2)n1", "remaining parasite growth % (stronger effect = lower value)": "3.03%"},
      {"compound": "COc1nc(C)cnc1NS(=O)(=O)c1cccnc1-c1ccc(-c2nnco2)cc1", "remaining parasite growth % (stronger effect = lower value)": "63.7%"},
      {"compound": "CCCCCCCCCCCCCC(=O)N[C@H](CO)[C@H](O)c1ccc([N+](=O)[O-])cc1", "remaining parasite growth % (stronger effect = lower value)": "90.4%"}
    ]}
  ]
}
